Bioassay records: PubChem BioAssay, National Center for Advancing Translational Sciences (NCATS)
ELG1 repair inh = ELG1-dependent DNA repair inhibition; Potency, µM (highest dose often 46.1 µM), for inactives: at the highest dose activity change, negative = inhibition, hits mostly inhibitors; actives 2.3% (n = 330,000); HEK293T ELG1-luciferase reporter, luminescence, 16 h; DNA damage induced by 5-fluorouridine; note: nearly all actives have a fitted effect of over 55% in size
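DMSO vehicle served as the neutral condition. Each well held 2,000 cells given 5-fluorouridine plus compound; after 16 hr at 37 °C/5% CO2, ONE-Glo was added and luciferase measured 30 min later.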
VP16 counter = counter-screen for ROR gamma inhibitors: Gal4-VP16 reporter; actives 3.5% (n = 310,000); Drosophila S2 Gal4-VP16 UAS-luciferase, luminescence, 20 h; Potency, µM (doses to about 53.6 µM), inactives show at the highest dose activity, negative = inhibition, most hits filed as inhibitors; AID 2546;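 note: Gal4-VP16 expression switched on by copper sulfate through the metallothionein promoter; nearly all actives have a fitted effect of over 50% in size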
DT40 TDP1 CPT = DT40-hTDP1 cell growth loss with CPT; chicken DT40 Tdp1-/-;hTDP1 cells + 20 nM CPT, ATP luminescence, 48 h; Potency, µM (titrated, usually from 46.2 µM), for the others: at the top dose activity change, negative = growth inhibition, most hits filed as inhibitors; actives 12% (n = 420,000); note: nearly all actives have a fitted effect of over 55% in size
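Chicken DT40 Tdp1-/- cells complemented with human TDP1, 400 cells/well, exposed to compounds plus 20 nM camptothecin for at least 48 h at 37 C; viability read as ATP content by CellTiter-Glo luminescence.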
RORgamma inh = blocks mouse ROR gamma transcriptional activity. AID 2551. actives 5.4% (n = 310,000). Drosophila S2 Gal4-RORgamma UAS-luciferase reporter, 20 h. P51450. Potency, µM (titrated, usually from 53.6 µM), without a hit: at the top dose activity change, negative = inhibition, hits mostly inhibitors; note: nearly all actives have a fitted effect of over 60% in size
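Drosophila S2 cells stably expressing Gal4-DBD/mouse RORγ fusion under metallothionein promoter plus UAS-luciferase; compound 1 h, then 700 uM CuSO4 induction for 20 h at ambient temperature; inhibition read as reduced luminescence.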
TDP1 cell noCPT = qHTS for Inhibitors of human tyrosyl-DNA phosphodiesterase 1 (TDP1): qHTS in cells in absence of CPT; DT40 Tdp1-/- hTDP1 cells, no CPT, ATP luminescence, 48 h; Potency, µM (series often up to 46.2 µM), for inactives: at the top dose activity change, negative = growth inhibition, actives largely listed as inhibitors; actives 15% (n = 420,000); note: nearly all actives have a fitted effect of over 55% in size
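Stably hTDP1-transfected Tdp1-null chicken DT40 cells were treated with library compounds minus camptothecin and grown for at least 48 hr at 37 °C, after which cellular ATP was quantified by luminescence.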
ALOX12 inh = blocks human arachidonate 12S-lipoxygenase | P18054 | purified 12hLO, xylenol orange hydroperoxide absorbance | Potency, µM (titrated, usually from 108 µM), for the others: top-dose activity change, negative = inhibition, most hits filed as inhibitors | actives 1.1% (n = 580,000)
Target sequence (P18054 whole entry, looked up): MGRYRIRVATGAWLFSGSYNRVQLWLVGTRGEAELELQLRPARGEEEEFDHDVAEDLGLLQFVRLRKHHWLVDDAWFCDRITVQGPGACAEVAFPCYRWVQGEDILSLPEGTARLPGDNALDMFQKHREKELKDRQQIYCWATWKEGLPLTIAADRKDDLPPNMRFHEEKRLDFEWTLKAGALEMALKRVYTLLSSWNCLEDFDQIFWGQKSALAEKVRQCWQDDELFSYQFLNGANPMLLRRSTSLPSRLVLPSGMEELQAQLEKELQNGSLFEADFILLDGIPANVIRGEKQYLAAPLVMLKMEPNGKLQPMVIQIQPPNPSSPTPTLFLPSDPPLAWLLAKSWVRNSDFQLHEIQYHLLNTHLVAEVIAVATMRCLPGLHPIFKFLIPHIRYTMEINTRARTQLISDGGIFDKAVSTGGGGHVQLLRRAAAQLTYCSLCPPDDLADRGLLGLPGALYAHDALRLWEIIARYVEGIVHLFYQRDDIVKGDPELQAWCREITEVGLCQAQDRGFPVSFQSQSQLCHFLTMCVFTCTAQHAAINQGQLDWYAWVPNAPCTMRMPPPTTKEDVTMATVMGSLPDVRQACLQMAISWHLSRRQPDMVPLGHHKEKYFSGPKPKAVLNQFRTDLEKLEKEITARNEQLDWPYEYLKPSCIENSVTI
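Hydroperoxide product was detected by ferrous iron/xylenol orange as the 573 to 405 nm absorbance ratio. Arachidonic acid at 40 uM (final) was turned over for 30 min at room temperature by 150 nM human 12hLO, pH 7.0 Hepes buffer, after 15 min compound preincubation.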
Numbers without * were called inactive; ? = inconclusive; · = not tested or not shown; [ ] = dose if it differs, or a comment. This is a sample that favours compounds with a hit; in the whole collection about 15% have one here. Calls come from the whole dose curve; as a rule, active = well fitted curve in the direction sought with a large enough effect; inconclusive = small, poorly fitted or top-dose-only effect, or another doubt; inactive = no such curve, though single readings can be large; an effect the other way counts as inactive or inconclusive. % is set by controls: 0 for no effect and ±100 for the full control effect; potency is the fitted concentration of half-maximal effect.

SMILES	ELG1 repair inh	VP16 counter	DT40 TDP1 CPT	RORgamma inh	TDP1 cell noCPT	ALOX12 inh
COc1ccc(-c2coc3c(C(=O)Nc4cccc(NS(C)(=O)=O)c4)cccc23)c(C)c1	·	·	?	·	21µM*	-2%
COc1ccc2nc(-c3ccccc3)[nH]c2c1	?	?	?	14%	?	0%
C=C1CCC2C(C)(C)[C@H](O)CC[C@@]2(C)[C@@H]1COc1cc(=O)oc2ccccc12 (some centres not stated)	?	4%	?	?	?	13%
CCOC(=O)c1cc(-c2ccc(C)cc2)n(CCC(=O)Nc2ccc(C(C)C)cc2)c1C	·	·	5.2µM*	·	5.2µM*	-12%
CCOc1cc(N2CCOCC2)c(OCC)cc1NC(=O)c1c(C)noc1C	-22%	·	-24%	·	-17%	-15%
CC(=O)c1cccc(N=Nc2c(-c3ccccc3)[nH]n(-c3ccccc3)c2=O)c1	8.2µM*	-17%	?	?	?	3%
Cc1cc(C(=O)NCCCC(=O)O)c(C)o1	13%	-8%	-4%	-1%	16%	-3%
CCc1ccc(C(=O)COC(=O)c2cc([N+](=O)[O-])ccc2N2CCOCC2)cc1	?	·	?	·	18µM*	-4%
Cc1ccc2nc(-c3ccc(NC(=O)CN4C(=O)NC(C)(c5ccc(OC(F)F)cc5)C4=O)cc3)sc2c1 (configuration not stated)	?	?	15µM*	?	23µM*	-3%
Cc1n[nH]c(C)c1CCC(=O)NCC1CCN(c2cc(-c3ccccc3)[nH]n2)CC1	·	·	·	·	·	71%
CCOC(=O)c1ccc(Nc2nc(-c3cc4cc(Br)ccc4oc3=O)cs2)cc1	·	·	·	·	·	-23%
CCC(=O)N1N=C(c2ccc(NS(C)(=O)=O)cc2)CC1c1ccc(N(C)C)cc1 (configuration not stated)	?	?	-4%	22%	?	19%
COc1ccc(C)cc1-n1c(SCC(=O)Nc2ccc3c(c2)OCO3)nc2ccccc2c1=O	·	·	·	·	·	0%
CC1CCC(NC(=O)CN2C(=O)c3ccccc3S2(=O)=O)CC1 (configuration not stated)	?	·	2%	·	3%	5%
S=C(Nc1ccc(Cl)cc1Cl)NC1CCN(Cc2ccccc2)CC1	-3%	?	21µM*	?	16µM*	-26%
Cc1cc2c(cc1C)NC(CC(=O)Nc1cccc(Cl)c1)C(=O)N2 (configuration not stated)	·	·	16µM*	·	?	0%
Cc1ccc(C(=O)NCC(c2ccc(Cl)cc2)N2CCCCC2)cc1 (configuration not stated)	·	·	12µM*	·	13µM*	-16%
Cc1ccc(-n2ncc(C(=O)NCCN3CCc4ccccc4C3)c2C2CCN(C(=O)OC(C)(C)C)CC2)c(C)c1	·	·	?	·	?	-23%
CCOC(=O)c1ccc(NC(=O)c2nc[nH]c2C(=O)N(C)Cc2ccccc2)cc1	-18%	?	?	10µM*	?	15%
CC(=O)N1CCCc2cc(S(=O)(=O)N3CCCC(C(=O)Nc4cc(C)ccc4C)C3)ccc21 (configuration not stated)	?	-2%	?	-4%	-29%	-21%
O=C(NC1CCC(C(F)(F)F)CC1)C1CCCO1 (configuration not stated)	·	·	·	·	·	15%
CCCCOc1ccc(/C=C(\C#N)C(=O)NC2CC2)cc1	·	·	?	·	29µM*	?
Cc1cccc(N2CCN(C(=O)c3ccc4nc(N5CCCCC5)sc4c3)CC2)c1C	23µM*	7%	21µM*	-27%	18µM*	16%
CCOc1ccc(C(C)=O)cc1CN(C)CC(=O)Nc1ccc(Cl)cc1	·	·	·	·	·	-21%
O=C(c1ccncc1)N1CCC2(CC1)CN(c1ccccc1)C2	·	12%	16µM*	0%	?	-24%[57.4 µM]
SMILES	ELG1 repair inh	VP16 counter	DT40 TDP1 CPT	RORgamma inh	TDP1 cell noCPT	ALOX12 inh
COc1ccc(C(=O)N2CCC(n3cc(-c4nc(C)no4)nn3)CC2)cc1F	·	·	·	·	·	7%
OC1O[C@H](c2ccc3c(c2)OCO3)[C@H]2CO[C@H](c3ccc4c(c3)OCO4)[C@@H]12 (some centres not stated)	-23%	2%	?	24%	21µM*	1%
COC(=O)c1c(-c2cccs2)csc1NC(=O)COc1ccccc1	·	·	16µM*	·	21µM*	?
COc1ccc(C2C(=O)N(C3CCCCCC3)CC(=O)N2Cc2ccccc2)cc1 (configuration not stated)	·	·	23µM*	·	26µM*	?
CCCNC(=O)NC[C@@H]1C=C(C)[C@H](Cc2nc3ccc(OC)cc3[nH]2)C[C@H]1C(C)C	·	·	·	·	·	16%[176 µM]
Cc1cccc(-n2cnc3cc(C(=O)NC4CCCCCC4)ccc32)c1	·	·	3.3µM*	·	4.6µM*	-5%
C=CCSC1=N/C(=C\c2ccc3c(c2)OCO3)C(=O)S1	-7%	0%	7%	14%	?	-4%
CCOC(=O)c1cc(C)n(CC2CCC(C(=O)Nc3ccccc3OC)CC2)c1C (configuration not stated)	·	·	18µM*	·	?	-21%
CCN(C(=O)c1coc(=O)c(Br)c1)c1ccc2c(c1)OCO2	26%	16%	1.5µM*	-13%	1µM*	?
CCOC(=O)C1=C[C@@H](C(C)(C)C)N(S(=O)(=O)c2ccc(C)cc2)[C@H]1c1ccc(OC)cc1	·	·	?	·	21µM*	-8%
CCOC(=O)Nc1ccc2nc(Sc3ccc(Cl)cc3)sc2c1	-20%	?	5.8µM*	?	5.8µM*	?
COC(CNC(=O)C1CCN(c2ncnc3sc(C)c(C)c23)CC1)OC	·	·	·	·	·	0%
CS(=O)(=O)N1CC2(CCCN(CC3CC3)C2)Cc2ccccc21 (configuration not stated)	·	·	·	·	·	4%[6.33 µM]
COc1cccc(C(=O)Nc2ccc3nc(SCc4ccc(C)cc4)sc3c2)c1	·	·	16µM*	·	16µM*	0%
CCCCN1C(=N)N([C@@H](C)CN2CCC[C@H]2CN2C(N)=NC[C@H]2CC(C)C)C[C@H]1[C@H](C)CC	-1%	·	23µM*	·	16µM*	15%
CCCCCCSc1cc(-c2nc3cc(C)ccn3c2NC2CCCCC2)ccc1OC	?	·	?	·	16µM*	-17%
